Screening results: PubChem BioAssay, National Center for Advancing Translational Sciences (NCATS)
In the library only some 1.2% were active in any assay of this set; here they are far more common.
KAT2A inh = qHTS Assay for Inhibitors of GCN5L2. 0.21% of 390,000 active. Potency, µM (top dose mostly 58.9 µM), inactives show at the highest dose activity change, negative = inhibition, actives largely listed as inhibitors. GCN5L2 HAT assay, ThioGlo1 CoA-SH fluorescence. Histone acetyltransferase KAT2A (Homo sapiens), Q92830. AID 504327, 2011
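qHTS, 1536-well. 20nM enzyme, pH 7.5 HEPES/EDTA/Tween-20 buffer; 15 min compound preinc., RT. Start: 75uM H3(1-25), 70uM AcCoA, 50uM ThioGlo1. Read Ex340/Em540 at t=0 (autofluorescence flag) and t=20 min.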
TRb-SRC2 inh = qHTS for Inhibitors of the Interaction of Thyroid Hormone Receptor and Steroid Receptor Coregulator 2; TRbeta-SRC2 peptide binding, fluorescence polarization; receptor liganded with 1 µM T3; 0.065% of 280,000 active; Potency, µM (series often up to 106 µM), for inactives: top-dose activity change, negative = inhibition, most hits filed as inhibitors; Thyroid hormone receptor beta (Homo sapiens), P10828;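 also: plate controls were bound peptide for no effect and peptide without receptor for full effect; nearly all actives have a fitted effect of over 50% in size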
Target sequence (P10828 whole entry, looked up): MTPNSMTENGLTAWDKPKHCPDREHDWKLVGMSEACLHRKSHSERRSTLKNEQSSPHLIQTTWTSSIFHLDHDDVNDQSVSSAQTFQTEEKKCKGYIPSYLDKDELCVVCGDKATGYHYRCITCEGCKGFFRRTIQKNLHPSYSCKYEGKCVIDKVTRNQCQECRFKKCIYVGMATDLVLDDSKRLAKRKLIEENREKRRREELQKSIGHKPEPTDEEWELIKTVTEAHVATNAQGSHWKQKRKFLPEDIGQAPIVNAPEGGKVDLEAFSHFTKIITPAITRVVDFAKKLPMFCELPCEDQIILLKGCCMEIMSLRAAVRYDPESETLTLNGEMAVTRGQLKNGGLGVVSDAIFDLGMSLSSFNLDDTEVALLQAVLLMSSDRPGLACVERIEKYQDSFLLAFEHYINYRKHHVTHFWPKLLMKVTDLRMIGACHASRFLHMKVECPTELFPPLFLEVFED
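A fluorescence polarization screen tested compounds at multiple concentrations against complex formation between 0.6 uM TRb ligand-binding domain and 20 nM Texas Red SRC2 peptide, with 1 uM T3 present; readout after 5 hr.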
VDR inhibitor = Inhibitors of the vitamin D receptor (VDR): qHTS; 0.93% of 400,000 active; AID 504847, 2011; Vitamin D3 receptor (Homo sapiens), P11473; Potency, µM, for inactives: max response, negative = inhibition, actives largely listed as inhibitors; VDR-SRC2-3 peptide fluorescence polarization, 2 h
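Two reagent solutions held at 4 deg C in the dark were dispensed, compounds pinned at 23 nl, and the mixture incubated 2 h at room temperature. Read-out: fluorescence polarization of VDR–SRC2-3 peptide binding.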
TR SRC2 fluor cs = Total Fluorescence Counterscreen for Inhibitors of the Interaction of Thyroid Hormone Receptor and Steroid Receptor Coregulator 2 | 0.29% of 280,000 active | Potency, µM (top dose mostly 106 µM), for the others: at the highest dose fluorescence change, negative = quenching | TRb/SRC2 Texas Red total fluorescence interference | AID 1479, 2009; active = well fitted curve in either direction with a large enough effect; inconclusive = small, poorly fitted or top-dose-only effect
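Human TRb ligand-binding domain at 0.6 uM with 20 nM Texas Red SRC2 peptide in Tris buffer containing 1 uM T3 and 5% DMSO, incubated with compound 5 h at ambient temperature. Total fluorescence (555/632 nm) calculated as parallel + 2 × perpendicular.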
GoLoco inh red = qHTS Assay for Inhibitors of RGS12 GoLoco Motif Activity (Red Fluorophore); Guanine nucleotide-binding protein G(i) subunit alpha-1 (Homo sapiens), P63096; Gai1:RGS12 GoLoco peptide FP, rhodamine, 10 min; Potency, µM (series often up to 61.6 µM), inactives show at the highest dose activity, negative = inhibition, hits mostly inhibitors; 0.44% of 230,000 active; AID 880, 2007; active = well fitted inhibition curve with a large enough effect, not every such curve was filed as active; inactive = no such curve, though single readings can be large or run the other way; also: nearly all actives have a fitted effect of over 30% in size
Active calls of the source: *; ? = inconclusive; . = not tested or not shown; ! = not active in a repeat; [ ] = dose if it differs, or a comment. Unless noted, calls follow the shape of the dose curve; as a rule, active = well fitted curve in the direction sought with a large enough effect; inconclusive = small, poorly fitted or top-dose-only effect, or another doubt; inactive = no such curve, though single readings can be large; an effect the other way counts as inactive or inconclusive. Unless noted, % is scaled to controls: 0 for no effect and ±100 for the full control effect; potency is read from the fitted curve at half-maximal effect.

SMILES | KAT2A inh | TRb-SRC2 inh | VDR inhibitor | TR SRC2 fluor cs | GoLoco inh red
Cc1cc(C)cc(S(=O)(=O)c2cnc3ccccc3n2)c1 | -5.6% | -0.8% | 39.8µM* | 4.5% | 1.7%
O=C(Nc1nc2ccc(F)cc2s1)c1nc(S(=O)(=O)Cc2ccccc2)ncc1Cl | -7.6% | -2.3% | ? | -1.4% | .
O=[N+]([O-])c1ccc(C[n+]2cccc3ccc4cccnc4c32)cc1 | -0.8% | -12.2% | 79.4µM* | -12.0% | 30.8%
CSc1nnc(Cn2c(=O)sc3ccccc32)n1-c1ccccc1C | . | . | 50.1µM* | . | .
CCOC(=O)c1c(C)[nH]c(/C(C)=N/O)c1C | 0.3% | -12.6% | 15.2% | 0.2% | -10.4%
N#Cc1c(-c2ccccc2)nc(SCc2ccc(Cl)cc2)[nH]c1=O | -28.3% | . | 79.4µM* | . | .
CCOC(=O)CSc1nc2c(sc(=S)n2-c2ccc(CC)cc2)c(=O)[nH]1 | 0.4% | . | -10.2% | . | .
CCOc1ccc(/C=N/NC(=O)c2cc(-c3ccco3)nc3ccccc23)cc1 | -16.4% | 2.9% | -10.0% | 0.7% | 7.6%
CCOC(=O)N1CCN(c2ccc([N+](=O)[O-])cc2)CC1 | 0.1% | 4.6% | -17.9% | -3.6% | 9.7%
O=C(O)c1ccc(-c2ccccc2C(F)(F)F)s1 | -12.6%[88.6 µM] | 3.4%[201 µM] | 126µM* | -3.7%[201 µM] | -21.1%[88.7 µM]
Cc1ccn2c(NC3CCCC3)c(-c3cccs3)nc2c1 | -21.6% | -3.1% | 39.8µM* | 1.1% | -1.2%
Cc1cccc(N2CCN(C(=S)c3ccc4c(c3)OCO4)CC2)c1 | . | . | 79.4µM* | . | .
Cc1ccc(-c2nc3ccccc3n2C)o1 | -3.0% | 8.9% | -18.7% | -1.1% | -15.6%
Oc1ccc2ccccc2c1Cc1c(O)ccc2ccccc12 | . | . | . | . | -5.1%[14.2 µM]
CCOc1cc(/C=C2\COc3ccccc3C2=O)ccc1OCC(=O)N(C)C | -10.2% | . | 50.1µM* | . | .
COC(=O)c1ccccc1S(=O)(=O)N1CCc2nc(COc3ccccc3)c3c(c2C1)CO[C@@H](C)C3 | . | -2.5%[11.2 µM] | . | -2.4%[11.2 µM] | 5.3%[14.2 µM]
CCCCC[C@H](O)C/C=C1/C(=O)C=C[C@@H]1C/C=C\CCCC(=O)O | 10.9% | -6.9% | 50.1µM* | 0.5% | -27.8%
CC1=NN(c2nc(-c3ccc(C)cc3)cs2)C(=O)C1N=Nc1cccc(O)c1 (configuration not stated) | -16.2% | -0.1% | 79.4µM* | 1.4% | 168.9%
CC(C)(C)N(Cc1ccc2c(c1)OCO2)C(=O)/C=C\S(=O)c1ccccc1 (configuration not stated) | . | . | 70.8µM* | . | .
O=C(NCCc1csc(-c2ccc(F)cc2)n1)c1c(F)cccc1Cl | -5.2% | -11.9% | 15.3% | 0.0002µM*[quencher] | .
Nc1nc(N2CCOCC2)cc(=O)[nH]1 | -28.3% | -13.8% | -11.4% | 0.6% | 20µM*
O=C(CCN1CCOCC1)c1ccc(N2CCCCC2)cc1 | 2.9% | . | ? | . | .
CCCCC[C@@H](/C=C/C1C(=O)C=C[C@H]1C/C=C\CCCC(=O)O)OC(C)=O (some centres not stated) | . | . | 79.4µM* | . | .
CC[C@H](C)[C@H](NC(=O)[C@H](C)NC(=O)[C@H](Cc1cnc[nH]1)NC(=O)[C@@H]1CCCN1C(=O)CNC(=O)[C@H](CC(C)C)NC(=O)[C@H](CC(C)C)NC(=O)[C@H](Cc1ccc(O)cc1)NC(=O)CNC(=O)[C@H](C)NC(=O)[C@H](CO)NC(=O)[C@H](CC(N)=O)NC(=O)[C@H](CC(C)C)NC(=O)[C@@H](NC(=O)[C@H](Cc1c[nH]c2ccccc12)NC(=O)CN)[C@@H](C)O)C(=O)O | 12.0% | 4.2% | 1.9% | -2.0% | .
CCCCC/C=C\C[C@@H]1O[C@H]1C(O)/C=C\C/C=C\CCCC(=O)O (some centres not stated) | . | 0.1% | -1.3% | -0.9% | 4.9%
SMILES | KAT2A inh | TRb-SRC2 inh | VDR inhibitor | TR SRC2 fluor cs | GoLoco inh red
C=C(C)C(=O)/C=C/c1ccc(Br)cc1 | . | 5.9% | 17.8µM* | -0.9% | 6.4%
Cc1nc2c(C#N)c[nH]n2c(=O)c1Cc1ccccc1 | -8.3% | -9.3% | 11.9% | -1.9% | 9.9%
CCC(C(N)=O)c1ccccc1 (configuration not stated) | 0.9% | 0.0% | -4.8% | -0.2% | 2.2%
CCc1cccc(NC(=O)CCS(=O)(=O)c2ccc(Br)cc2)c1 | -12.9% | . | 79.4µM* | . | .
COc1ccccc1N=Cc1nc(-c2ccccc2)oc1OC(C)=O | -9.9% | -0.4% | ? | -4.2% | 9.6%
Cc1nnnn1/C(=C\c1ccccc1)C(=O)OCC(=O)Nc1ccc(Cl)cc1F | -1.1% | . | 39.8µM* | . | .
CN(C)c1ccc(C(=C2C=CC(=[N+](C)C)C=C2)c2ccc(N(C)C)cc2)cc1 | -20.3% | 100µM* | 39.8µM* | -10.0%[201 µM] | -43.2%
COC(=O)C1=C(C(=O)OC)[C@@H]2N(C)c3ccc(OC)cc3[C@@]23C[C@@H](C(=O)OC)N(S(=O)(=O)c2c(C)noc2C)C3=N1 | . | 5.3%[11.2 µM] | . | -2.8%[11.2 µM] | 2.8%[14.2 µM]
O=[N+]([O-])c1ccc(C2=Nn3c(nnc3-c3ccc(Cl)cc3)SC2)o1 | . | . | . | . | 4.3%[14.2 µM]
COc1ccc(-c2nnc(SCC(=O)NNC(=O)Cc3ccccc3)n2C)cc1OC | -1.4% | -1.9% | 39.8µM* | -2.1% | 7.1%
[O-]/[N+](=C/c1ccc(F)cc1)c1ccccc1 | 26.7% | -12.5% | ? | 1.3% | 7.6%
CCN(CC)c1ccc(SS(=O)(=O)O)cc1 | -4.0% | -29.3% | 79.4µM* | 3.4% | 7.3%
COc1cc(OC)c2c(c1C(CCN1CCCC(C)C1)c1ccc(N(C)C)cc1)OC(=O)CC2c1ccc(N(C)C)cc1 (configuration not stated) | . | -1.2% | 11.2% | -1.0% | .
C[N+]12CCCCC1[C@@H](CO)CCC2 (some centres not stated) | 4.1% | -2.1% | 0.5% | -2.4% | 4.47µM*
O=[N+]([O-])c1ccc(S(=O)(=O)c2ccccc2)nc1 | 47.4% | . | 39.8µM* | . | .
CC(C)OCC1CO1 (configuration not stated) | -0.2% | -4.1% | 4.7% | -1.1% | 25.1µM*
CC1(C)OC(=O)C2(Cc3ccccc3N3CCCC32)C(=O)O1 (configuration not stated) | . | . | -16.1% | . | .
CCOC(=O)c1c(C)[nH]c(C2=NNC(=NC3CC3)SC2)c1C | -18.0% | -4.6% | 8.91µM* | -0.8% | -1.8%
CN(C)S(=O)(=O)N1C(=O)c2ccccc2C1=O | 6.0% | -1.3% | -4.3% | -2.3% | 11.8%
C=CC1=C2C=C(C3CC3)N(C3CCCC3)C=C2C(=O)C(C)(OC(=O)c2ccco2)C1=O (configuration not stated) | . | 3.5%[11.2 µM] | . | 0.3%[11.2 µM] | 2.1%[14.2 µM]
O=C(CNC(=O)C1CCCCC1)OCc1ccccc1 | . | . | -15.0% | . | .
